An excerpt weighted towards active compounds, which were near 3.5% of everything screened.
KCNK9 inh – human KCNK9 channel inhibition. Q9NPC2. HEK293 KCNK9, FluxOR thallium flux fluorescence; active compounds read low. 1.2% of 310,000 active. AID 488922. B-score at 10 µM;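 active = ratio B-score over 3 SD below the library mean, with starting fluorescence within 5 SD of its mean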;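 note: negative B-score means less thallium flux so channel inhibition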
Target sequence (Q9NPC2 whole entry, looked up): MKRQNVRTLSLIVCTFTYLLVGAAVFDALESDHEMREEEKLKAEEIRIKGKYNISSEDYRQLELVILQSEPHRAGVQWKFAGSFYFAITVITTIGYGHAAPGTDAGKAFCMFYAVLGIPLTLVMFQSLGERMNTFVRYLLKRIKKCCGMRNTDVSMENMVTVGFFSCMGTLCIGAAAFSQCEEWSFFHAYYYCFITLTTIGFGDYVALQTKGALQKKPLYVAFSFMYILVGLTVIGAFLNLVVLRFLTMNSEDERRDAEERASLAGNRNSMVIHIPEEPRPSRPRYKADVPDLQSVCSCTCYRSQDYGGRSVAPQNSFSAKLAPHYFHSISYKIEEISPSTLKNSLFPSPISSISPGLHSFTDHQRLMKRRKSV
Kir21 inh – blocks the mouse Kir2.1 inward-rectifier potassium channel; P35561; 0.85% of 310,000 active; HEK293-Kir2.1, FluxOR thallium flux fluorescence; active compounds read low; B-score at 10 µM;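 active = fluorescence ratio B-score at or below minus 3 SD of library scores, with starting-brightness B-score within 2 SD, cut at about -4.2 in these data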;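 note: channel flux triggered by added potassium and thallium sulfate stimulus; B-score of peak minus minimum fluorescence over baseline after thallium stimulus; more negative B-score means stronger Kir2.1 block with less thallium influx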
ANO1 block – mouse TMEM16A channel inhibition, primary screen; Q8BHY3; HEK293 TMEM16A/YFP iodide influx fluorescence, ionomycin; normalized B-score (activity score, 25-100; higher = stronger inhibition) at 10 µM; 1.2% of 310,000 active; AID 588511;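 active = ratio plate-corrected score three or more library SD toward inhibition, starting fluorescence score within five deviations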;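 note: score derived from kinetic fluorescence span divided by baseline fluorescence per well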
TMEM16A act – activates or potentiates the mouse TMEM16A chloride channel; Q8BHY3; HEK293 TMEM16A/YFP-H148Q/I152L, iodide quench fluorescence; active compounds read low; B-score at 10 µM; 0.3% of 340,000 active;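 active = fluorescence-ratio B-score plate-corrected deviation score at least 3 library SD below zero, with starting fluorescence score within 5 deviations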;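 note: channel opened by trigger with iodide after compound preincubation; score built on the fluorescence ratio of max minus min over baseline; more negative score means more quench and so TMEM16A activation or potentiation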
KCNK3 block – human KCNK3 channel inhibition, primary screen; O14649; CHO-KCNK3 thallium flux, FluxOR fluorescence; active compounds read low; B-score at 10 µM; 0.84% of 340,000 active;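 active = B-score under library mean minus 4 SD, starting fluorescence ratio at most library mean plus 5 SD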;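 note: more negative B-score means stronger inhibition of thallium flux through KCNK3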
TMEM16A reconf – reconfirmed blocker of mouse TMEM16A calcium-activated chloride channel. shares compounds with ANO1 block. HEK293 TMEM16A/YFP-H148Q, iodide quench fluorescence; ionomycin added to raise cell calcium. inhibition, % at 10 µM. 39% of 2,300 active. AID 652189;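 active = mean duplicate percent inhibition, scaled so buffer wells are 0 and the reference blocker 100, over three buffer SD above buffer mean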
TMEM16A Ca cntr – counter-screen for TMEM16A inhibitors: effect on calcium mobilization; AID 652231; calcium response (% of ionomycin), % at 10 µM; shares compounds with ANO1 block; 2% of 2,300 active; TMEM16A/YFP HEK293, Fluo4 calcium mobilization;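 active = duplicate-averaged calcium signal over 20% of the ionomycin maximum, relative to buffer baseline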;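 note: each well's signal is peak minus trough fluorescence divided by its pre-addition baseline; 0% = buffer wells and 100% = ionomycin wells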
YFP-HEK293 quench – counter-screen for TMEM16A inhibitors: effect in parental YFP-HEK293 cells. YFP ratio F(max-min)/F0 at 10 µM. shares compounds with ANO1 block. iodide YFP quench, ionomycin. 2,300 tested, under 10 active;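 active = yellow fluorescent protein signal ratio exceeding the buffer control mean by over 5 SD of those controls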;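 note: ratio is mean of duplicate wells from kinetic YFP trace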
ClC-1 rat inh – rat ClC-1 inhibition, TMEM16A specificity screen | 2,300 tested, under 10 active | ratio percent, % at 10 µM | CHO ClC-1-YFP, iodide influx fluorescence quench; iodide control reads 0, buffer control 100 | shares compounds with ANO1 block;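 active = duplicate-mean ratio percent above the mean of iodide-only control wells, which defines zero, plus 5 of their SD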;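 note: higher percent means stronger block of ClC-1 iodide influx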
An asterisk follows results filed as active.

Cc1cc(O)c(C(C)C)cc1NC(=O)c1ccccc1Cl was read as KCNK9 inh inactive, Kir21 inh -2.07, ANO1 block inactive, TMEM16A act inactive and KCNK3 block inactive.
For Cc1nnc2ccc(N3CCCC3)nn12 the results were KCNK9 inh inactive, Kir21 inh 0.84, ANO1 block 25*, TMEM16A act inactive, KCNK3 block inactive, TMEM16A reconf inactive, TMEM16A Ca cntr inactive, YFP-HEK293 quench -0.935 and ClC-1 rat inh -19.0.
Screening COc1ccccc1NC(=O)CSc1nc2c(sc3ccccc32)c(=O)n1CCN(C)C returned KCNK9 inh inactive, Kir21 inh 0.68, ANO1 block inactive, TMEM16A act inactive and KCNK3 block inactive.
Screening S=C(NCCSCc1ccc(Cl)cc1Cl)Nc1ccccc1 returned KCNK9 inh inactive, Kir21 inh 0.09, ANO1 block 100*, TMEM16A act inactive, KCNK3 block inactive, TMEM16A reconf 23.0%*, TMEM16A Ca cntr inactive, YFP-HEK293 quench -0.957 and ClC-1 rat inh -19.0.
COCC(N)(c1ccccc1)c1nc2ccccc2n1C (stereo not drawn) was read as KCNK9 inh inactive, Kir21 inh 0.21, ANO1 block 25*, TMEM16A act inactive, KCNK3 block inactive, TMEM16A reconf inactive, TMEM16A Ca cntr inactive, YFP-HEK293 quench -1.22 and ClC-1 rat inh -6.5.
For COc1ccc2c(c1)CCc1c(C(=O)NC3CCCCC3)noc1-2 the results were KCNK9 inh inactive, Kir21 inh 2.48, ANO1 block 100*, TMEM16A act inactive, KCNK3 block inactive, TMEM16A reconf inactive, TMEM16A Ca cntr inactive, YFP-HEK293 quench -0.841 and ClC-1 rat inh -4.5.
For O=C(CSc1ccc2ccccc2c1)NC1CCCc2ccccc21 (stereo not drawn) the results were KCNK9 inh inactive, Kir21 inh 0.39, ANO1 block inactive, TMEM16A act inactive and KCNK3 block inactive.
COC(=O)C(CC(=O)c1ccccc1)CC(=O)c1ccccc1 was read as KCNK9 inh inactive, Kir21 inh -0.12, ANO1 block inactive, TMEM16A act inactive and KCNK3 block inactive.
CNNCc1ccc(C(=O)NC(C)C)cc1 was read as KCNK9 inh inactive, Kir21 inh 0.39, ANO1 block inactive, TMEM16A act inactive and KCNK3 block inactive.
`Cc1cc(C)cc(NC(=O)c2cc(C)nc3ccccc23)c1` gave KCNK9 inh inactive, Kir21 inh 3.52, ANO1 block inactive, TMEM16A act inactive and KCNK3 block inactive.
Cc1cccc(C)c1OCc1cc(C(=O)N2CCC(c3ccncc3)CC2)no1 was read as KCNK9 inh inactive, Kir21 inh -0.01, ANO1 block 25*, TMEM16A act inactive, KCNK3 block inactive, TMEM16A reconf 21.0%*, TMEM16A Ca cntr inactive, YFP-HEK293 quench -1.03 and ClC-1 rat inh -21.5.
`CC(C)COC(=O)N1C[C@H](O)C[C@H]1C(=O)Nc1ccc(Cl)cc1` gave KCNK9 inh inactive, Kir21 inh 0.42, ANO1 block inactive, TMEM16A act inactive and KCNK3 block inactive.
`C(/C=C/c1ccccc1)=N/N1CCN(c2ccccc2)CC1` gave KCNK9 inh inactive, Kir21 inh -0.82, ANO1 block 25*, TMEM16A act inactive, KCNK3 block inactive, TMEM16A reconf inactive, TMEM16A Ca cntr inactive, YFP-HEK293 quench -0.93 and ClC-1 rat inh -11.5.
`C=C(C)CNC(=S)N/N=C/C1=CCC2CC1C2(C)C` (stereo not drawn) gave KCNK9 inh inactive, Kir21 inh -0.49, ANO1 block inactive, TMEM16A act inactive and KCNK3 block inactive.
COc1ccc(N2CCN(S(=O)(=O)c3ccc(OC)cc3)CC2)cc1 was read as KCNK9 inh inactive, Kir21 inh -0.92, ANO1 block inactive, TMEM16A act inactive and KCNK3 block inactive.
`CC(=O)c1ccc(NC(=O)c2ccc(CSc3ccccc3)o2)cc1` gave KCNK9 inh inactive, Kir21 inh 0.54, ANO1 block 100*, TMEM16A act inactive, KCNK3 block inactive, TMEM16A reconf 22.0%*, TMEM16A Ca cntr inactive, YFP-HEK293 quench -0.891 and ClC-1 rat inh -9.0.
COc1cccc(Nc2nc(NCC3CCCO3)c3ccccc3n2)c1 (stereo not drawn) was read as KCNK9 inh inactive, Kir21 inh -13.4*, ANO1 block 100*, TMEM16A act inactive, KCNK3 block inactive, TMEM16A reconf 43.5%*, TMEM16A Ca cntr inactive, YFP-HEK293 quench -1.07 and ClC-1 rat inh -19.0.
Cc1cccc2cc(C#N)c(NCCCNS(=O)(=O)c3ccc(Cl)cc3)nc12 was read as KCNK9 inh inactive, Kir21 inh 1.23, ANO1 block inactive, TMEM16A act inactive and KCNK3 block inactive.
For Cc1cccc(OCCCCc2c(C)n[nH]c2C)c1C the results were KCNK9 inh inactive, Kir21 inh -0.1, ANO1 block 100*, TMEM16A act inactive, KCNK3 block inactive, TMEM16A reconf inactive, TMEM16A Ca cntr inactive, YFP-HEK293 quench -1.06 and ClC-1 rat inh -16.0.
COc1cc(N=Nc2ccc(C)cc2S(N)(=O)=O)c(C)cc1N was read as TMEM16A act inactive and KCNK3 block inactive.
`CCOc1cc(/C=N/NC(=O)c2ccc(CN3CCOCC3)cc2)ccc1OCc1ccccc1` gave KCNK9 inh inactive, Kir21 inh 0.97, ANO1 block 25*, TMEM16A act inactive, KCNK3 block inactive, TMEM16A reconf 21.0%*, TMEM16A Ca cntr inactive, YFP-HEK293 quench -1.04 and ClC-1 rat inh -10.5.
`CC1CCN(C(=O)c2ccc(NC3=C(Cl)C(=O)N(Cc4ccccc4)C3=O)cc2)CC1` gave TMEM16A act inactive and KCNK3 block inactive.
Screening COc1ccc(OC)c(CCNC(=O)Cn2nc(C)c3c(C)n(-c4ccc(C)cc4)nc3c2=O)c1 returned KCNK9 inh inactive, Kir21 inh -2.15, ANO1 block inactive, TMEM16A act inactive and KCNK3 block inactive.

High-throughput results deposited in PubChem by Johns Hopkins Ion Channel Center.
